The structures appear in SMILES notation. A number with no mark means an inactive call. The rule behind the calls is not given here.

The target in this experiment is L-lactate dehydrogenase (Plasmodium falciparum (isolate CDC / Honduras)) (UniProt Q27743). Nature of the experiment: PfLDH activity inhibition – cell lysate, 3D7 strain, counter-screen for P. falciparum growth inhibition project (AID 2304).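 Note: 0% = vehicle and 100% = reference inhibitor.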 To be noted: P. falciparum 3D7 crude extract, LDH APAD/NBT absorbance; at 2 µM; active compounds read high. Background: A counterscreen serves to expose hits that act by an unwanted route or on another target.
Chain of L-lactate dehydrogenase (Plasmodium falciparum (isolate CDC / Honduras)) (Q27743 whole entry, looked up): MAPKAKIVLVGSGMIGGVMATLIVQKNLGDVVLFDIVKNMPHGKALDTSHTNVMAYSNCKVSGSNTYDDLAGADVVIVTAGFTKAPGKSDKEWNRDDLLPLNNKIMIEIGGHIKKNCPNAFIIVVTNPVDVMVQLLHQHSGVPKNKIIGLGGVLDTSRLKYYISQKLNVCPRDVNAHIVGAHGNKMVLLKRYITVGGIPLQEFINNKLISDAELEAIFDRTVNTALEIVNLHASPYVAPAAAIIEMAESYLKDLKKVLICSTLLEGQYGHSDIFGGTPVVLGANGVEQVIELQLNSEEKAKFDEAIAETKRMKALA
Regarding `CCCCCCCN1CC[C@@H](CCCc2ccnc3ccc(OCCN4CCNCC4)cc23)[C@@H](CC)C1`, the inhibition – broadly, the relative decrease from the control value, in per cent – is -2%.
The value for `O=C(Cc1ccc(-c2ccccc2)cc1)N[C@H]1CCN(Cc2ccc(OCCCN3CCCCC3)cc2)C1` was 0%; that for `Cc1cc(C)n(-c2nc(Nc3cccc(C(F)(F)F)c3)nc(-n3nc(C)cc3C)n2)n1` was -6%.
The value for `O=C(NCc1cccc(F)c1)Nc1cccc(-c2ccc(-c3nc4ccc(F)cc4[nH]3)cc2)c1` was -3%; that for `NC(=O)C1CCN(Cc2cccc(-c3ccc(-c4nc5ccc(C(F)(F)F)cc5[nH]4)cc3)c2)CC1` was 8%; that for `CCCC[C@@H](C(=O)NCCc1ccc(Cl)cc1)N1C(=O)CCC1C(=O)Nc1ccc(Cl)c(Cl)c1` (some centres not stated) was 2%.
The result for `Nc1ncc(-c2ccc(F)cc2)c2ccc(-c3cccc(F)c3)cc12` reads 3%; that for `c1ccc(CCNCc2ccc(-c3cccc(-c4nc5ccccc5[nH]4)c3)cc2)nc1`, 7%.
As to `CCCCN1CCN(CCCCNc2c3ccccc3nc3ccccc23)CC1`, the inhibition is 4%.
The value for `CCCCCCN1CCCN(Cc2ccc(C(=O)Nc3ccc(Cl)cc3)cc2)CC1` was 3%; that for `COc1ccc(-c2cccc(NC(=O)c3ccc(C#N)cc3)c2)cc1CN1CCCN(C)CC1` was -3%; that for `CCCCCN1CCCC(NS(=O)(=O)c2ccc(C(=O)Nc3ccc(C(F)(F)F)cc3)cc2)C1` (configuration not stated) was 4%.
The result for `Cc1cc(O)c(CN(C)Cc2ccc(N(C)C)cc2)cc1C(C)C` reads -1%; that for `CNC(=O)CSc1nnc(-c2ccc(C)cc2)c(-c2ccc(C)cc2)n1`, -3%; that for `Cc1cc(C)c(NC(=O)NC2CCN(CCCCCNC(=O)/C=C/c3ccc(Cl)c(Cl)c3)CC2)c(C)c1`, 2%.
In the case of `Cn1c(=O)n(C)c2cc(CNCCNc3ccnc4cc(Cl)ccc34)ccc21`, the inhibition was -1%.
The result for `CC(OC(=O)c1ccc(C(=O)NCC2CC2)cc1)C(C)(C)C` (configuration not stated) reads -3%; that for `CCc1c(CCNCCCCCCNCCc2ccc([N+](=O)[O-])cc2)ccc(O)c1O`, -1%.
The value for `CS(=O)(=O)c1ccc(CCNCc2ccc(-c3cccc(-c4nc5ccccc5[nH]4)c3)cc2)cc1` was -4%; that for `CC[C@H](C)CNC(=O)c1cncc(-c2cccc(CNCCCc3ccccc3)c2)c1` was 1%; that for `Cc1cccc2[nH]c(-c3ccc(-c4cccc(NC(=O)c5ccncc5)c4)cc3)nc12` was -7%.
The result for `Cc1cc2nc(/N=C(\N)NC(=O)NC3CCCCC3)nc(C)c2cc1C` reads 2%; that for `CN1CCN(CCCN(Cc2ccc(-c3cccc(CNC4CCCC4)c3)cc2)C(=O)/C=C/c2ccccc2)CC1`, 4%.
Turning to `CCNc1cc(C(=O)N[C@@H](Cc2ccccc2)[C@H](O)CNC2CCC(C(C)(C)C)CC2)cc(N2CCCC2=O)c1` (some centres not stated), the inhibition was -3%.
The value for `CC(=O)Nc1ccc(C(=O)Nc2ccc(-c3cccc(-c4nc5ccccc5[nH]4)c3)cc2)cn1` was 2%.
The result for `Cc1cc2c(cc1C(F)(F)F)N(C(=O)Nc1cccc(C(=O)NC3CCN(Cc4ccccc4)CC3)c1)CC2` reads -2%; that for `Fc1ccc2nc(-c3cccc(-c4cccc(CNCCc5ccncc5)c4)c3)[nH]c2c1`, 2%.

(Values after PubChem BioAssay.)
